Activity calls are given as the source filed them.
Columns and labels:
[1] = test system: PRMT1 (protein arginine N-methyltransferase 1); test: PRMT1 binders on small-molecule microarrays, primary screen, biochemical, small-molecule microarray, 635 nm fluorescence (AID 1088); conditions: small-molecule microarray binding, higher = more signal;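 further: binding of Prmt1 protein to compounds spotted on small-molecule microarray slides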
[2] = yeast growth modulation, basal conditions, primary screen, YJM789 clinical isolate, OD600, 24 h (AID 1089);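 further: growth of clinical yeast isolate S. cerevisiae YJM 789 seeded 1000 cells per well; test concentration not given here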; conditions: S. cerevisiae YJM789 growth, higher = more signal, called active from +8 up or from −8 down
[3] = fission yeast growth modulation, primary screen, strain 972, OD600, 24 h, no modulator (AID 1090);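 further: basal condition with compound alone and no growth modifier present; test concentration not given here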; conditions: S. pombe 972 growth, higher = more signal, called active from +8 up or from −8 down
[4] = S. cerevisiae growth modulation with rapamycin, primary screen, strain BY4716, OD600, 96 h (AID 1091); conditions: higher = more signal, called active from +8 up or from −8 down; further: test concentration not given here
[5] = target: Torsin-1A-interacting protein 2 (Homo sapiens) (UniProt Q8NFQ8); test: LULL1 binders on small-molecule microarray, primary screen, cell lysate, human LULL1 lysate, 635/667 nm fluorescence (AID 1092); conditions: hLULL1 lysate binding, 635 nm fluorescence, higher = more signal;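 further: probe is lysate of COS7 cells overexpressing human LULL1; score merges per-feature 667 nm fluorescence with signal-to-noise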
[6] = E. coli growth modulation, two-sided OD650, primary screen, E. coli filamentation project, strain DRC41, 24 h (AID 1093); conditions: OD650, 24 h, higher = more signal, called active from +8 up or from −8 down;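 further: MC1000 strain lacking acrAB efflux and sulA so SOS filamentation is blocked; test concentration not given here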
[7] = small-molecule microarray binders of probe aLefty2, primary screen, biochemical, biotinylated probe, 635/667 nm fluorescence (AID 1094); conditions: higher = more signal;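 further: score merges spot fluorescence near 667 nm with spot signal-to-noise ratio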
[8] = test system: Noggin (protein binding on small-molecule microarray); test: Noggin binders on small-molecule microarray, primary screen, biochemical, 635/667 nm fluorescence (AID 1095); conditions: 635 nm fluorescence, higher = more signal;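 further: score merges 667 nm feature fluorescence with signal to noise over triplicate slides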
[9] = target: Neurogenic locus notch homolog protein 3 (Homo sapiens) (UniProt Q9UM47); test: NOTCH3 binders on small-molecule microarray, primary screen, biochemical, 635/667 nm fluorescence (AID 1096); conditions: NOTCH3 binding, 635 nm fluorescence, higher = more signal
[10] = small-molecule microarray binders of probe aEGFR, primary screen, biochemical, biotinylated probe, 635/667 nm fluorescence (AID 1097); conditions: higher = more signal;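 further: probe is a biotinylated anti-EGFR antibody binding compounds printed on slides; score combines fluorescence near 667 nm and signal to noise of each spot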
[11] = test system: Plasmodium falciparum Sir2 (PF13_0152, Sir2A); test: pfSir2 binders on small-molecule microarrays, primary screen, biochemical, small-molecule microarray, 635 nm fluorescence (AID 1098); conditions: small-molecule microarray binding, fluorescence 635 nm; higher = more signal;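 further: score merges spot fluorescence intensity with its signal-to-noise ratio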
[12] = small-molecule microarray binders of probe aDKK1, primary screen, biochemical, biotinylated probe, 635/667 nm fluorescence (AID 1099); conditions: higher = more signal;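 further: score merges 667nm spot fluorescence with signal to noise across triplicate slides; reference of the scale not given here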
[13] = small-molecule microarray binders of probe aCHRDL2, primary screen, biochemical, biotinylated probe, 635/667 nm fluorescence (AID 1100); conditions: higher = more signal
[14] = splicing luciferase reporter signal modulators, primary screen, spliceosome inhibition project, cell-based, HEK293, splice +/- reporter (AID 1101); conditions: luminescence, 24 h, higher = more signal, called active from +8 up or from −8 down;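 further: HEK293 cells carrying a splicing-competent luciferase reporter gene; test concentration not given here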
[15] = target: Fibroblast growth factor 10 (Homo sapiens) (UniProt O15520); test: FGF10 binders on small-molecule microarrays, primary screen, biochemical, small-molecule microarray, 635 nm fluorescence (AID 1102); conditions: FGF10 binding, fluorescence 635 nm, higher = more signal
[16] = test system: glycogen synthase kinase-3 (GSK3A per assay name; protocol says GSK3B); test: GSK3 binders on small-molecule microarrays, primary screen, biochemical, small-molecule microarray, 635 nm fluorescence, GSK3A (AID 1103); conditions: small-molecule microarray binding, fluorescence 635 nm; higher = more signal; further: the record names both GSK3A and GSK3B
[17] = target: Epidermal growth factor receptor (Homo sapiens) (UniProt P00533); test: EGFR binders on small-molecule microarrays, primary screen, biochemical, small-molecule microarray, 635 nm fluorescence (AID 1104); conditions: EGFR binding, higher = more signal;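 further: score merges 667 nm emission intensity with spot signal to noise over triplicate slides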
[18] = target: Follistatin-related protein 3 (Homo sapiens) (UniProt O95633); test: FSTL3 binders on small-molecule microarrays, primary screen, biochemical, small-molecule microarray, 635 nm fluorescence (AID 1105); conditions: FSTL3 binding, higher = more signal;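 further: score merges emission near 667 nm and signal to noise per printed spot across three slides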
[19] = target: Dickkopf-related protein 1 (Homo sapiens) (UniProt O94907); test: DKK1 binders on small-molecule microarrays, primary screen, biochemical, small-molecule microarray, 635 nm fluorescence scan (AID 1106); conditions: DKK1 binding, higher = more signal;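 further: score merges emission near 667 nm with signal to noise over three replicate slides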
[20] = test system: Inhibin beta A chain (activin A); test: INHBA (activin A) binders on microarrays, primary screen, biochemical, small-molecule microarray, 635 nm fluorescence scan (AID 1107); conditions: small-molecule microarray binding, higher = more signal;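 further: mouse activin A protein probed at 4.33 µg/mL on printed slides; score merges bound-protein fluorescence near 667 nm with spot signal-to-noise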

Sequence of Neurogenic locus notch homolog protein 3 (Homo sapiens) (Q9UM47 whole entry, looked up): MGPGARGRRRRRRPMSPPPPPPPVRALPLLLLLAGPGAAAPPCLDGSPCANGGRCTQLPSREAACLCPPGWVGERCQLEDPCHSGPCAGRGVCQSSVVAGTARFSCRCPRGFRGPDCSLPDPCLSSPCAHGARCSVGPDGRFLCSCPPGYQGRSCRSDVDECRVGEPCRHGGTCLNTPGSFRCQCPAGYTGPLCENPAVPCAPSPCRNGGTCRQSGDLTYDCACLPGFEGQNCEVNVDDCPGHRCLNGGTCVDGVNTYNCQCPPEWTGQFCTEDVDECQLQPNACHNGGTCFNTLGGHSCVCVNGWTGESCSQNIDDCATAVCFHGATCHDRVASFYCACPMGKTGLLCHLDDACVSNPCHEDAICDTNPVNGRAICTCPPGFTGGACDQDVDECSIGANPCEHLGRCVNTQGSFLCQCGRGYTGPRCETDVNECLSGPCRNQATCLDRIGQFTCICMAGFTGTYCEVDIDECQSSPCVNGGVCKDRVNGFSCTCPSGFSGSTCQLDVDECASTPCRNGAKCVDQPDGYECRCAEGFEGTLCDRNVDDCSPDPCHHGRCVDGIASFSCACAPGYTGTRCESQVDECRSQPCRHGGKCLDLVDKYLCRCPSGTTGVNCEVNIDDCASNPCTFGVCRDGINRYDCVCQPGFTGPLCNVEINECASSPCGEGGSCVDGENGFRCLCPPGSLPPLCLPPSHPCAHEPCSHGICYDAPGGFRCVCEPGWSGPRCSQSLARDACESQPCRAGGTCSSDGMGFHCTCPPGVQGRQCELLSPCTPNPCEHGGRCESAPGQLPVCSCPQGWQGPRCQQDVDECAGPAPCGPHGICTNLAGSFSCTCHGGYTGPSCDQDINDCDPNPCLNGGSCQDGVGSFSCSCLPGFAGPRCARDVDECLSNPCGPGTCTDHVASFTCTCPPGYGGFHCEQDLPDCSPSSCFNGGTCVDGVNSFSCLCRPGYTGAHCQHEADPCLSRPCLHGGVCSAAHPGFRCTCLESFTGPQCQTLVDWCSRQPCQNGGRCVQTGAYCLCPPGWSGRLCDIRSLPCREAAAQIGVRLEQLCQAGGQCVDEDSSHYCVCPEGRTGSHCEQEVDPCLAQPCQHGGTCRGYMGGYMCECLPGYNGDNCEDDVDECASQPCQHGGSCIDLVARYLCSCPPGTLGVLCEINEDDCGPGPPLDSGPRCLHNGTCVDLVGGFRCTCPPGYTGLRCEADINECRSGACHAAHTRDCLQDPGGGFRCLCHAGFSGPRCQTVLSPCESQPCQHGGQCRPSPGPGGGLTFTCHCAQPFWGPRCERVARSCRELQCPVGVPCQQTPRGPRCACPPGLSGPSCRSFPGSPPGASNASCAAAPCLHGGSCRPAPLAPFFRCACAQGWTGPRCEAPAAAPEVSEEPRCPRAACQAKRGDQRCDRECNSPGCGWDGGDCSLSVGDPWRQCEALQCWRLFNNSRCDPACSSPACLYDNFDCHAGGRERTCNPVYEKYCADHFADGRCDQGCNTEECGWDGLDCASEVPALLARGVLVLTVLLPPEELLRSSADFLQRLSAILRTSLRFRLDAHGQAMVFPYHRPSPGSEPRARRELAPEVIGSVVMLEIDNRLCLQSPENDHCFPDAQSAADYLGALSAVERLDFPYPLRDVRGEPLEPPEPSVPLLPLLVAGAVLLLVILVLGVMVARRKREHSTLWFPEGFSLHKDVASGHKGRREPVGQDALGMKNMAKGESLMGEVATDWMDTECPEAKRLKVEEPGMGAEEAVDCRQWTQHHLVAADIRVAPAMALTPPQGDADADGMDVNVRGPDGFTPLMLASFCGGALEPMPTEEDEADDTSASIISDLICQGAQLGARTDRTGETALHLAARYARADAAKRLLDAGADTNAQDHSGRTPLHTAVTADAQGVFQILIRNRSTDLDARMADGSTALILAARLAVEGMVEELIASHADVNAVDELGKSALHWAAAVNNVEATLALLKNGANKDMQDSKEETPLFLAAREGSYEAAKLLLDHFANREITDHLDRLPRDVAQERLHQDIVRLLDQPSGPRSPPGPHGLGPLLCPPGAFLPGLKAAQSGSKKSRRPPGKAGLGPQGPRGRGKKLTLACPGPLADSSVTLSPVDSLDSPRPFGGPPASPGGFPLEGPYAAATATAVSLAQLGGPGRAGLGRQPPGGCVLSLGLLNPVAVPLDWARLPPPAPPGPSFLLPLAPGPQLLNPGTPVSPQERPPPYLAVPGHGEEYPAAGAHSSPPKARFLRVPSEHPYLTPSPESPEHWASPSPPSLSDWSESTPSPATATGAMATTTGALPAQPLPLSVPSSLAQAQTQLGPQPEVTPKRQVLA
Sequence of Torsin-1A-interacting protein 2 (Homo sapiens) (Q8NFQ8 whole entry, looked up): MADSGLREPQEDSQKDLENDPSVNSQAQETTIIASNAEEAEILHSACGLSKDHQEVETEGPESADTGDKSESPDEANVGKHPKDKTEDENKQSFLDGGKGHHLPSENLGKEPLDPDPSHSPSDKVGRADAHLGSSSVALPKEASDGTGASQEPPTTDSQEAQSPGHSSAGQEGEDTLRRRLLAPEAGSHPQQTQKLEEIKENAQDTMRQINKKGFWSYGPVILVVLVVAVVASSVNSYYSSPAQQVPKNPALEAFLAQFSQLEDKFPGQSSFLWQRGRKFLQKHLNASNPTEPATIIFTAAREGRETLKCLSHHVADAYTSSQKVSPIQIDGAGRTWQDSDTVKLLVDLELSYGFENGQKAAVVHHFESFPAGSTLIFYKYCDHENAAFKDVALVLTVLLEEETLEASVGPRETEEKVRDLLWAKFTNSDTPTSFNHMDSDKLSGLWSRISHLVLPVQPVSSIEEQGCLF
Sequence of Fibroblast growth factor 10 (Homo sapiens) (O15520 whole entry, looked up): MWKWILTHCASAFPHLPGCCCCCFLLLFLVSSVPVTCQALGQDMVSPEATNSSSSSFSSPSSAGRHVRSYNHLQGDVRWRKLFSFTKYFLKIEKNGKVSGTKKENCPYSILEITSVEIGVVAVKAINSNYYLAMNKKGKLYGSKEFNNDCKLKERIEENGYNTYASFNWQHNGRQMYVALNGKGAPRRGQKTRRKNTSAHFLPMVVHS
Sequence of Epidermal growth factor receptor (Homo sapiens) (P00533 whole entry, looked up): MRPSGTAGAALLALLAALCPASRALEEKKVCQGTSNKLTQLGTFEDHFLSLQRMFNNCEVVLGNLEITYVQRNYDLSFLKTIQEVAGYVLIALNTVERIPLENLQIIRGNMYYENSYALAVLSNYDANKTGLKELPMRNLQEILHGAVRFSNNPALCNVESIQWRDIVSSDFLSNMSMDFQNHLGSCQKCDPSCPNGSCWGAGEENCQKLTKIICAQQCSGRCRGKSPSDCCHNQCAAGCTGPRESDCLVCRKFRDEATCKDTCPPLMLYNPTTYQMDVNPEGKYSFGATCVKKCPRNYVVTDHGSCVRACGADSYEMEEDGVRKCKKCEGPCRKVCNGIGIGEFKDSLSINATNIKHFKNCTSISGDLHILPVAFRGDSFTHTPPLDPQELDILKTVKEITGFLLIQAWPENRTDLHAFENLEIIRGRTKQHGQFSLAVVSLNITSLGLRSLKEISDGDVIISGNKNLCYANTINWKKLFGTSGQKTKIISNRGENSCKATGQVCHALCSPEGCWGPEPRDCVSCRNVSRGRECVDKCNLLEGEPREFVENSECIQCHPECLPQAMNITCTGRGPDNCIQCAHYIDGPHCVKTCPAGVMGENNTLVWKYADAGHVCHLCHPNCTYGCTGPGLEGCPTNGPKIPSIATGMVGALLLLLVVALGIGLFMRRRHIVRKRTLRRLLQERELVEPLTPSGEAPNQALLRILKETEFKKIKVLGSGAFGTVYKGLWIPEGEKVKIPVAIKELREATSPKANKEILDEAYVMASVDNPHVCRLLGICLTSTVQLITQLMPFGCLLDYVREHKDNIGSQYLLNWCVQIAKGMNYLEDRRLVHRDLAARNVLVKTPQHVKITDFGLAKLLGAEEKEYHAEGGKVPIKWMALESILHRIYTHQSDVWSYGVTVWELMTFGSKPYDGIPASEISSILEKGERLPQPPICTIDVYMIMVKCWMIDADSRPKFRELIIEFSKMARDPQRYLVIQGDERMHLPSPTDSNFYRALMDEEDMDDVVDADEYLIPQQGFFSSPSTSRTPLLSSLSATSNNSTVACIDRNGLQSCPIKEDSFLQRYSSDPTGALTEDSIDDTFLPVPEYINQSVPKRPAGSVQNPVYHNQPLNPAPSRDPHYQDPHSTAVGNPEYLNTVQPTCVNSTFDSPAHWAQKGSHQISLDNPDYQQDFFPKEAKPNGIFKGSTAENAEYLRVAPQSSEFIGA
Sequence of Dickkopf-related protein 1 (Homo sapiens) (O94907 whole entry, looked up): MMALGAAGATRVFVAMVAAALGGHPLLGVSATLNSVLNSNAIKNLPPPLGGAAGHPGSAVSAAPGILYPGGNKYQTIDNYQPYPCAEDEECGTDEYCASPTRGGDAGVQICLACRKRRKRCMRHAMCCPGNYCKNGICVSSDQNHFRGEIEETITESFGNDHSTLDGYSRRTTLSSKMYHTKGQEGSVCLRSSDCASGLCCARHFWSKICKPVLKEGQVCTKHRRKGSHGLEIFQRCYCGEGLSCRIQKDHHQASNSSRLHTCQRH
Sequence of Follistatin-related protein 3 (Homo sapiens) (O95633 whole entry, looked up): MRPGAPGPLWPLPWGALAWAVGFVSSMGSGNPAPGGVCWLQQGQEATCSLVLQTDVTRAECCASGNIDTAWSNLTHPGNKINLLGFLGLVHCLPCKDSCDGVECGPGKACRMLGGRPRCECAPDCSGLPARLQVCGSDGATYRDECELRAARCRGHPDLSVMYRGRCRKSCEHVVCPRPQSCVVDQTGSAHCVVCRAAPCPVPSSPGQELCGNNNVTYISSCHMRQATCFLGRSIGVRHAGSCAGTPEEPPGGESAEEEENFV

CN1C(=O)C2C=CC(C(O)c3cccn3C)N(Nc3ccc([N+](=O)[O-])cc3[N+](=O)[O-])C2C1=O (stereo not given)
composite z-score [1]: 0.0715
z-score [2]: 0.82 (inactive)
z-score [3]: 1.33 (inactive)
z-score [4]: 0.731 (inactive)
composite z-score [5]: 0.711
z-score [6]: -0.345 (inactive)
composite z-score [7]: 0.269
composite z-score [8]: 0.5
composite z-score [9]: -0.266
composite z-score [10]: 0.0365
composite z-score [11]: 0.0859
composite z-score [12]: 0.821
composite z-score [13]: 0.897
z-score [14]: 1.15 (inactive)
composite z-score [15]: 0.219
composite z-score [16]: -0.269
composite z-score [17]: -0.157
composite z-score [18]: -0.0164
composite z-score [19]: -0.31
composite z-score [20]: 1.12

CC(C)c1ccc(NN2C(C(O)c3ccc(F)cc3)C=CC3C(=O)N(c4ccccc4)C(=O)C32)cc1 (stereo not given)
composite z-score [1]: 1.47
z-score [2]: 1.22 (inactive)
z-score [3]: 0.842 (inactive)
z-score [4]: 0.159 (inactive)
composite z-score [5]: 3.57
z-score [6]: -1.01 (inactive)
composite z-score [7]: -0.0865
composite z-score [8]: -0.101
composite z-score [9]: 1.03
composite z-score [10]: 0.0182
composite z-score [11]: 1.28
composite z-score [12]: 0.47
composite z-score [13]: 0.775
z-score [14]: -0.548 (inactive)
composite z-score [15]: 1.07
composite z-score [16]: 0.275
composite z-score [17]: 0.3
composite z-score [18]: 1.37
composite z-score [19]: -0.0647
composite z-score [20]: 0.869

C[N+](C)(C)CCCCCCNC(=O)[C@@H]1C[C@@H]2C(=O)N3CCC[C@H]3C(=O)N2[C@@H]1c1ccc(O)cc1
composite z-score [1]: 1.43
z-score [2]: -0.913 (inactive)
z-score [3]: 0.214 (inactive)
z-score [4]: -0.696 (inactive)
composite z-score [5]: 2.9
z-score [6]: 0.2 (inactive)
composite z-score [7]: -0.0216
composite z-score [8]: 1.4
composite z-score [9]: 1.03
composite z-score [10]: 0.0401
composite z-score [11]: 1.1
composite z-score [12]: -0.0891
composite z-score [13]: 0.614
z-score [14]: -0.546 (inactive)
composite z-score [15]: 1.37
composite z-score [16]: 1.2
composite z-score [17]: 1.23
composite z-score [18]: 1.46
composite z-score [19]: 1.25
composite z-score [20]: 0.578

CC[C@@H]1C=C(C(=O)O)[C@H](c2ccccc2)N1S(=O)(=O)c1ccc(C)cc1
composite z-score [1]: 0.598
z-score [2]: -1.14 (inactive)
z-score [3]: 0.231 (inactive)
z-score [4]: -0.12 (inactive)
composite z-score [5]: 2.87
z-score [6]: -0.749 (inactive)
composite z-score [7]: 0.262
composite z-score [8]: 0.103
composite z-score [9]: 0.981
composite z-score [10]: 0.0638
composite z-score [11]: 1.69
composite z-score [12]: 0.748
composite z-score [13]: 0.853
z-score [14]: 0.0795 (inactive)
composite z-score [15]: 0.825
composite z-score [16]: 0.52
composite z-score [17]: -0.482
composite z-score [18]: 0.0194
composite z-score [19]: -0.294
composite z-score [20]: 0.941

CC(C)(C)OC(=O)CC[C@@]1(C(=O)NCC(O)CO)N=C(c2ccc(OCCCO)cc2)O[C@@H]1c1ccccc1CN=[N+]=[N-] (stereo not given in full)
composite z-score [1]: 0.782
z-score [2]: -0.614 (inactive)
z-score [3]: 0.0076 (inactive)
z-score [4]: -0.753 (inactive)
composite z-score [5]: 2.89
z-score [6]: 0.188 (inactive)
composite z-score [7]: -0.0691
composite z-score [8]: 0.153
composite z-score [9]: 0.558
composite z-score [10]: -0.0229
composite z-score [11]: 0.552
composite z-score [12]: 0.726
composite z-score [13]: 0.918
z-score [14]: -0.0605 (inactive)
composite z-score [15]: 0.364
composite z-score [16]: 0.706
composite z-score [17]: -0.0699
composite z-score [18]: 0.335
composite z-score [19]: -0.39
composite z-score [20]: 0.349

O=C(NCCN1CCOCC1)[C@@H]1c2ccccc2C(=O)N(Cc2ccccc2Cl)[C@H]1c1ccc(CO)cc1
composite z-score [1]: -0.7
z-score [2]: 0.506 (inactive)
z-score [3]: 0.545 (inactive)
z-score [4]: -0.214 (inactive)
composite z-score [5]: -0.201
z-score [6]: 0.561 (inactive)
composite z-score [7]: -0.547
composite z-score [8]: -1.31
composite z-score [9]: -1.4
composite z-score [10]: -0.362
composite z-score [11]: -0.855
composite z-score [12]: -0.633
composite z-score [13]: -0.803
z-score [14]: -0.284 (inactive)
composite z-score [15]: -1.16
composite z-score [16]: -0.52
composite z-score [17]: -0.494
composite z-score [18]: 0.0801
composite z-score [19]: -0.569
composite z-score [20]: 0.823

CCOC(=O)C[C@H]1[C@H](OC(=O)c2cc3ccccc3oc2=O)[C@@H](NC(=O)c2ccccc2)c2cc(OCCCO)ccc2N1C(=O)c1ccccc1
composite z-score [1]: 0.58
z-score [2]: 0.126 (inactive)
z-score [3]: -1.64 (inactive)
z-score [4]: -0.277 (inactive)
composite z-score [5]: -0.098
z-score [6]: -0.12 (inactive)
composite z-score [7]: -0.0422
composite z-score [8]: 0.992
composite z-score [9]: 0.819
composite z-score [10]: 0.223
composite z-score [11]: -0.06
composite z-score [12]: -0.198
composite z-score [13]: -0.432
z-score [14]: -0.644 (inactive)
composite z-score [15]: 0.836
composite z-score [16]: 0.775
composite z-score [17]: 0.417
composite z-score [18]: 0.653
composite z-score [19]: 0.415
composite z-score [20]: 0.225

COc1cccc(C)c1NC(=O)O[C@H]1[C@H](OC(=O)Nc2ccc3c(c2)OCO3)[C@@H](OC(=O)Nc2ccc3c(c2)OCO3)[C@@H](OC)O[C@@H]1CO
composite z-score [1]: 1.54
z-score [2]: 1.94 (inactive)
z-score [3]: 2.2 (inactive)
z-score [4]: 8.01 (active)
composite z-score [5]: 3.58
z-score [6]: 1.23 (inactive)
composite z-score [7]: 0.218
composite z-score [8]: 1.4
composite z-score [9]: 1.04
composite z-score [10]: -0.0031
composite z-score [11]: 0.264
composite z-score [12]: 0.18
composite z-score [13]: 0.232
z-score [14]: -0.23 (inactive)
composite z-score [15]: 1.46
composite z-score [16]: 1.35
composite z-score [17]: 0.603
composite z-score [18]: 1.44
composite z-score [19]: 0.708
composite z-score [20]: 0.724

COCCOC(=O)N1C(=O)[C@@]2(c3cc(C#CCNC(N)=O)ccc31)[C@H](C(N)=O)[C@H]1C(=O)O[C@H](c3ccccc3)[C@H](c3ccccc3)N1[C@@H]2c1ccccc1OCCO
composite z-score [1]: 1.47
z-score [2]: 1 (inactive)
z-score [3]: 0.346 (inactive)
z-score [4]: 1.91 (inactive)
composite z-score [5]: 2.07
z-score [6]: -0.658 (inactive)
composite z-score [7]: 0.0389
composite z-score [8]: 0.506
composite z-score [9]: 1.08
composite z-score [10]: -0.071
composite z-score [11]: 1.16
composite z-score [12]: 0.0377
composite z-score [13]: 0.803
z-score [14]: 0.565 (inactive)
composite z-score [15]: 1.07
composite z-score [16]: 0.782
composite z-score [17]: 0.302
composite z-score [18]: 1.31
composite z-score [19]: 0.78
composite z-score [20]: 1.11

COC(=O)[C@@H]1N=C(c2ccc(OCCCO)cc2)O[C@@H]1c1ccccc1
composite z-score [1]: -1.01
z-score [2]: -1.16 (inactive)
z-score [3]: -2.33 (inactive)
z-score [4]: -2.55 (inactive)
composite z-score [5]: 1.58
z-score [6]: 1.11 (inactive)
composite z-score [7]: -0.149
composite z-score [8]: -0.993
composite z-score [9]: -1
composite z-score [10]: -0.0485
composite z-score [11]: 1.76
composite z-score [12]: 0.311
composite z-score [13]: 0.725
z-score [14]: -2.07 (inactive)
composite z-score [15]: -1.4
composite z-score [16]: -1.33
composite z-score [17]: -0.665
composite z-score [18]: -1.22
composite z-score [19]: -1.71
composite z-score [20]: -0.0285

— PubChem BioAssay
